ATXN2 expr inh: reduces ATXN2 reporter expression in HEK-293 cells | HEK-293 ATXN2-luciferase reporter, luminescence, 24 h | Potency, µM (highest dose often 57 µM), inactives show top-dose activity change, negative = inhibition, actives largely listed as inhibitors | hit rate 0.72% among 360,000; note: % is set by controls: 0 for no effect and ±100 for the full control effect; nearly all actives have a fitted effect of over 55% in size
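ATXN2-luciferase reporter cells (luciferase flanked by upstream and downstream ATXN2 gene portions) were treated 24 h at 37 °C with compounds at up to 57 uM. SteadyGlo luminescence gave expression; GF-AFC fluorescence gave viability.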
ATXN viability: viability counter-screen for ATXN expression inhibitors. hit rate 0.49% among 400,000. AID 651635. Potency, µM (top dose mostly 56.7 µM), usual class: cytotoxic. S2 cells (HEK-293 line with an ATXN2-luciferase reporter) viability, CellTiter-Fluor protease fluorescence, 24 h; note: nearly all actives have a fitted effect of over 40% in size
RORg inh: inhibitors of mouse ROR gamma transcriptional activity; P51450; Drosophila S2 Gal4-RORgamma UAS-luciferase reporter, 20 h; Potency, µM (top dose mostly 53.6 µM), inactives show top-dose activity change, negative = inhibition, most hits filed as inhibitors; hit rate 5.4% among 310,000; AID 2551; note: % is set by controls: 0 for no effect and ±100 for the full control effect; nearly all actives have a fitted effect of over 60% in size
Target sequence (P51450 whole entry, looked up, the tested form may be a part): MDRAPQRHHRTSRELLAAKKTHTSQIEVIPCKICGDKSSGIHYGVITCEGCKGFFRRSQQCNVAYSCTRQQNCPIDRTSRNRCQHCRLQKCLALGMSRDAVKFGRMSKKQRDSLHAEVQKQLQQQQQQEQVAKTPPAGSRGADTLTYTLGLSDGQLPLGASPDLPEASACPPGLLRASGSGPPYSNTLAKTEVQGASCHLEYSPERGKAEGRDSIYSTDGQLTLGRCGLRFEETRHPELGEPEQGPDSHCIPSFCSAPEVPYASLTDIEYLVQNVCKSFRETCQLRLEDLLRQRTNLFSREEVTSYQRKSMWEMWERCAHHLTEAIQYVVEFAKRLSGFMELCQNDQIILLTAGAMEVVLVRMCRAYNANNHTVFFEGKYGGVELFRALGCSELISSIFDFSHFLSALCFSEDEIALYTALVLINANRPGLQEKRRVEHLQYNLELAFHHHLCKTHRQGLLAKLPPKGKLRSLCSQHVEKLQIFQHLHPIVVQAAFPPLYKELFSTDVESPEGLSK
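Read-out: Photinus luciferase luminescence; inhibitors lower reporter signal. Insect Schneider cells with Gal4-ROR gamma fusion under metallothionein promoter, UAS reporter; 700 uM final copper sulfate induction, 20 hr, ambient temperature.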
HepG2 viability: HepG2 cytotoxicity, counter-screen for TGF-b inhibitors; hit rate 0.76% among 410,000; HepG2 CAGA-GFP viability, ATP luminescence, 18 h; Potency, µM (series often up to 46.1 µM), for the others: top-dose activity change, negative = cytotoxicity, most hits filed as cytotoxic
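CellTiter-Glo luminescence gave cytotoxicity after 18 hours at 37 degrees C. The cells were HepG2 CAGA-GFP in 1% FBS DMEM, stimulated with 500 pg/mL TGF-beta after compound addition. %Activity was normalised to no-cell wells (complete cell-killing) and DMSO (no toxicity), and curves were fitted and classified.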
VP16 counter: Gal4-VP16 reporter inhibition counter-screen; Drosophila S2 Gal4-VP16 UAS-luciferase, luminescence, 20 h; AID 2546; Potency, µM (highest dose often 53.6 µM), for inactives: top-dose activity, negative = inhibition, hits mostly inhibitors; hit rate 3.5% among 310,000;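 note: Gal4-VP16 expression switched on by copper sulfate through the metallothionein promoter; % is set by controls: 0 for no effect and ±100 for the full control effect; nearly all actives have a fitted effect of over 50% in size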
TGFb inhibitor: inhibitors of TGF-b signaling; HepG2 CAGA-GFP TGF-b/SMAD3 reporter, GFP fluorescence, 18 h; TGF-beta stimulated, 500 pg/mL final; Potency, µM (top dose mostly 46.1 µM), for inactives: top-dose activity, negative = inhibition, actives largely listed as inhibitors; hit rate 1.2% among 410,000; AID 588855; note: % is set by controls: 0 for no effect and ±100 for the full control effect; nearly all actives have a fitted effect of over 65% in size
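Read-out: total well GFP (ex488/em500-530) summed from mean per-cell fluorescence. Cells: HEPG2 CAGA-GFP, 1% FBS DMEM, 18 h at 37 degrees C with 500 pg/mL final TGF-beta. Unstimulated wells served as the full-inhibition control; stimulated DMSO wells = 0%.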
* marks the source's active call; other numbers are inactive results; i = inactive; u = inconclusive; x = no result given; ! = repeats disagree; [ ] = dose if it differs, or a comment. Compounds with a hit are over-represented: about 6.1% of the library has one in this group of screens. Calls come from the whole dose curve; as a rule, active = well fitted curve in the direction sought with a large enough effect; inconclusive = small, poorly fitted or top-dose-only effect, or another doubt; inactive = no such curve, though single readings can be large; an effect the other way counts as inactive or inconclusive. Potency is the fitted concentration of half-maximal effect.

SMILES	ATXN2 expr inh	ATXN viability	RORg inh	HepG2 viability	VP16 counter	TGFb inhibitor
COC(=O)C(CCSC)NC(=O)C1CCN(c2ncnc3c2nc2n3CCCCC2)CC1 (centres undefined)	x	x	x	-0.8%	x	-20.1%
CC(C)(O)CCc1ccc(OCc2cc(-c3cccc(OC(F)F)c3)c3ncccc3c2)cc1	3.6%	x	x	x	x	x
COc1ccccc1CNC(=O)COc1cc(=O)n(C)c2ccccc12	-0.2%	i	x	-2.3%	x	-12.9%
COc1cc(OC)nc(O[C@H](C(=O)O)C(OC)(c2ccccc2)c2ccccc2)n1	8.0%	i	x	x	x	x
Cc1c(Cl)cccc1NC(=O)CCOc1ccccc1	-1.6%	i	x	2.8%	x	-6.3%
COc1ccc(C)cc1NCc1cccc(OC)c1OC	-5.6%	i	17.8µM*	1.0%	13.5%	16.1%
Cc1cc(C)cc(NC(=S)NCc2ccc3[nH]c4c(c3c2)CCCC4)c1	4.7%	u	2.51µM*	-50.5%	7.08µM*	u
CN(CCNC(=O)c1cc2c(=O)n(C)c3ccccc3c2n1C)Cc1ccccc1	-35.7%	i	11.2µM*	-37.1%	u	u
C#CCOCCOCCOCCNc1nc(N2CCN(C(=O)CCCCCCCCCCNC(=O)[C@@H](CCSC)n3cc(CCO)nn3)CC2)nc(N2CCN(C(=O)CCCCCCCCCCNC(=O)[C@H]([C@@H](C)CC)n3cc(CCCCN=C(N)N)nn3)CC2)n1	u	15.8µM*	x	-76.2%	x	u
Clc1ccc(/C=C/c2ccncc2)cc1Cl	x	x	x	-53.8%	x	u
CCOc1ccc2c(c1)nc(SCC(=O)c1ccc(Br)s1)n2C	-9.6%	i	14.1µM*	-7.9%	u	4.6%
CC(=O)Nc1nonc1-c1nnc(SCC(=O)Nc2cc(C)cc(C)c2)n1-c1ccccc1	5.5%	i	x	4.5%	x	-1.2%
Cc1cccc2sc(N(CCCN(C)C)C(=O)CCc3ccccc3)nc12	u	i	-29.9%	-109.8%	-5.1%	12.6µM*
Cc1ccc2sc(N(CCCN(C)C)C(=O)c3ccc(Br)s3)nc2c1C	20µM*	x	u	12.6µM*	-16.9%	u
CC1(O)C(=O)C=C2C=C3CCCN3C=C2C1=O (centres undefined)	x	x	2.5%[10 µM]	x	-0.2%[10 µM]	x
CC(=O)c1cccc(NC(=O)Cn2cc(C(=O)c3cccc(Cl)c3)c(=O)c3ccc(C)nc32)c1	-12.9%	i	x	0.0%	x	-13.1%
O=C(CN1CCCN(Cc2ccccc2Cl)S1(=O)=O)Nc1ccc2c(c1)OCCO2	-18.8%	u	x	-43.8%	x	-23.7%
Cc1ccc(OCC(=O)N/N=C\c2c(C)[nH]n(-c3ccccc3)c2=O)c([N+](=O)[O-])c1	x	i	0.501µM*	-7.3%	0.562µM*	u
Cc1ccc(C(NC(=O)N2CCCCC2)=C(Cl)Cl)cc1F	u	i	11.2µM*	-7.5%	7.08µM*	2.8%
CCN1CCN(C(=O)c2cc(NC(=O)COC)cc3nc(-c4ccncc4)n(C)c23)CC1	x	i	x	x	x	x
Cc1nc(SCCC(=O)O)c2cc(-c3ccccc3)sc2n1	2µM*	i	0.891µM*	-45.8%	0.501µM*	14.2%
CCc1nnc(NC(=O)CCc2ccc(C)o2)s1	4.5%	i	u	-15.6%	4.4%	13.7%
Cc1nc2n(c(=O)c1CCN1CCC(c3noc4cc(F)ccc34)CC1)CCC[C@@H]2O	x	x	x	-11.7%	x	-0.1%
Cc1cc(NC(=O)c2ccc(Br)o2)ccc1NC(=O)c1ccco1	8.0%	i	44.9%	10µM*	17.4%	15.3%
CCCC(=O)Nc1ccc(-c2nc3ncccc3o2)cc1C	9.0%	i	x	-12.2%	x	0.1%
SMILES	ATXN2 expr inh	ATXN viability	RORg inh	HepG2 viability	VP16 counter	TGFb inhibitor
CCOC(=O)CCN(c1ccccc1)S(=O)(=O)c1ccc2[nH]c(=O)ccc2c1	7.9%	i	x	-20.5%	x	11.3%
OCCNC(=S)NCc1ccccc1	x	u	10.5%	-2.1%	3.8%	-5.3%
C/C(CC(=O)NC1CCCC1)=N\NC(=O)C1CCCCC1	-9.4%	i	15.8µM*	0.0%	-2.5%	34.6%
CCOC(=O)c1c(CN2CCNCC2)nc2ccc(Cl)cc2c1-c1ccccc1	u	u	x	-116.3%	x	15.8µM*
COc1ccc(OC)c(N2C(=O)CCCC2=O)c1	4.5%	i	11.2µM*	-13.1%	1.8%	-0.1%
O=C(CSCc1ccc(Cl)cc1)Nc1nccs1	-22.3%	i	14.1µM*	-8.9%	0.1%	2.7%
Cc1ccc2oc3c(c(=O)c2c1)C(c1ccccc1F)N(CCCN(C)C)C3=O (centres undefined)	x	x	x	-8.6%	x	-4.5%
CC1Cc2ccccc2N1C(=O)CSc1nc2ccc(NC(=O)COc3ccccc3)cc2s1 (centres undefined)	4.0%	i	x	4.1%	x	-12.4%
CCN(c1ccccc1)S(=O)(=O)c1ccc(C(=O)Oc2ccc(C(C)=O)cc2)cc1	-4.4%	u	u	-2.0%	10µM*	-12.7%
Cc1ccccc1NC(=O)/C(C#N)=C/c1ccc(-c2ccc(Cl)c(C(=O)O)c2)o1	-17.1%[2.22 µM]	u	-32.9%	-6.9%	17.8µM*	-7.1%
CCC(=O)Nc1ccc(SC#N)cc1C	-13.9%	u	12.6µM*	-42.0%	u	u
CS(=O)(=O)c1ccccc1-c1nnc(NC(=O)C2=COCCO2)o1	0.3%	i	x	12.8%	x	7.6%
Cc1cc(N/N=C/c2ccc([N+](=O)[O-])o2)nc2ccccc12	u	x	11.2µM*	-55.7%	u	6.7%
CC(=O)Nc1ccc(S[C@@H](CCN2CC[C@H](C(C)(C)C)CCC2=O)c2ccccc2)cc1	u	31.6µM*	x	-33.7%	x	u
CC(C)c1ccc(Nc2cc(C(=O)NCCc3ccccc3)c3ccccc3n2)cc1	4.3%	i	x	-8.5%	x	-2.1%
COCc1c(C(=O)N2CC3CCC2C3)cnn1-c1nccc(-c2ccccc2OC)n1 (centres undefined)	x	i	x	x	x	x
CCOc1ccc(NC(=S)NCc2cccnc2)cc1	-3.7%	i	-14.2%	-69.9%	14.2%	0.0%
O=C(c1ccccc1F)N(Cc1nc2ccccc2c(=O)[nH]1)C1CCCC1	x	i	2.82µM*	-29.1%	7.94µM*	u
COc1ccccc1CNC(=O)CCC1N=C2c3ccccc3N=C(SCc3ccc(Cl)cc3)N2C1=O (centres undefined)	x	x	x	-19.5%	x	-25.2%
CC(C)(C)OC(=O)N1CCC(c2c(C(=O)NCc3ccc4c(c3)OCO4)cnn2-c2ccc(F)cc2F)CC1	x	x	x	-19.5%	x	12.6µM*

Screening data from PubChem.
